Results taken from PubChem BioAssay (Tox21).
Unmarked numbers belong to inactive results. Active and inactive are the calls of the source. Calls come from the whole dose curve; as a rule, active = well fitted curve in the direction sought with a large enough effect in the repeat runs; inconclusive = weak or mixed curves; inactive = flat fitted curve, though single readings scatter.

Experiment: qHTS assay to test for compound auto fluorescence at 535 nm (green) in HepG2 cells (AID 720675)
Settings: green autofluorescence 485/535 nm, 1 h; series mostly up to 91.3 µM; fluorescence, % of fluorescein control: at the top concentration
Excerpt: National Center for Advancing Translational Sciences [NCATS]
NIH Chemical Genomics Center [NCGC]
U.S. Environmental Protection Agency [EPA]
National Institutes of Environmental Health Sciences [NIEHS]
National Toxicology Program [NTP]
U.S. Food and Drug Administration [FDA]
Compound auto fluorescence often interferes with screening of the compound library against various biological targets and signaling pathways. Some of these compounds may have fluorophoric properties. Such properties may interfere with the assay outputs resulting in false positives and/or negatives. To decrease such complications and ensure the compound activities are relevant in terms of biological response, the Tox21 10K compound library was screened for auto fluorescence.
From the fluorophores used as reporter signals in our screening assays, the auto fluorescence equivalencies of compounds against three fluorophores have been evaluated: Triamterene, Fluorescein and Rose Bengal sodium for blue, green and red fluorescence, respectively. The fluorescence intensities were measured using Excitation/Emission wavelengths at 405/460nm, 485/535nm and 540/590nm for blue, green and red labels, respectively. This assay includes the green fluorescence data.
Tox21 Assay Protocol Summary:
2,000 HepG2 cells in 5 uL of culture medium (MEM containing 10% FBS) per well were dispensed into black wall/clear bottom 1536-well plates using a Multidrop Combi Dispenser (ThermoFisher Scientific, Waltham, MA). The assay plates were incubated overnight at 37 C to allow cell attachment to the well bottom, followed by the transfer of 23 nL compound or DMSO vehicle by a pintool work station (Kalypsys , San Diego, CA). After the assay plates were incubated for 1 hr at 37 C and 5% CO2, fluorescence intensities in the assay plates were measured by an Envision (PerkinElmer, Shelton, CT) plate reader using three labels for measuring blue, green and red fluorescence at […] 460, 535 and 590 nm respectively.
% is set by controls: 0 for no effect and ±100 for the full control effect.

| Structure (SMILES) | outcome | fluorescence, % of fluorescein control |
| --- | --- | --- |
| ClC(Cl)Cl | inactive | – |
| NC(=O)Cc1cccc(C(=O)c2ccccc2)c1N | – | 0.0215% [at 46 µM] |
| C[C@@H](N)C(=O)O | – | -0.0507% [at 46 µM] |
| CCOc1ccc(NS(=O)(=O)c2ccc(N)cc2)nn1 | – | 0.0058% [at 46 µM] |
| CCN(O)CC | – | -0.103% |
| COc1cc(Cl)ccc1Cl | – | 0.0003% [at 95.7 µM] |
| CCOc1ccc(NC(N)=O)cc1 | – | -0.0006% |
| CN(C)Cc1ccccc1 | inactive | – |
| Cc1cc2c(s1)Nc1ccccc1N=C2N1CCN(C)CC1 | – | -0.0017% [at 46 µM] |
| CCCCCCCCOC(=O)CCCCCCCCC(=O)OCCCCCCCC | – | 0.045% |
| C[C@]12CCC(=O)C=C1CC[C@@H]1[C@@H]2CC[C@@]2(C)[C@H]1CC[C@]2(O)C(=O)CO | – | 0.13% [at 46 µM] |
| CCCNC(C)C(=O)Nc1c(C)csc1C(=O)OC (stereo not given) | – | -0.0675% [at 18.6 µM] |
| OCCN(CCO)CCN(CCO)CCO | – | 0.0863% |
| CC1=CC(=O)CC(C)(C)C1=O | – | 0.0776% [at 95.7 µM] |
| CCCOCCC | – | 0.109% |
| Nc1ccc(Oc2ccc(N)c(N)c2)cc1 | – | 1.43% |
| CC(=O)OC1C2(C)CCC(C2)C1(C)C (stereo not given) | – | -0.0337% |
| CC(C)=CCCC(C)CCOC=O (stereo not given) | – | 0.0104% |
| COC(=O)c1ccc(OC)cc1 | – | -0.0212% |
| CC(C)NC[C@@H](O)COc1cccc2ccccc12 | – | 0.0105% [at 46 µM] |

| Structure (SMILES) | outcome | fluorescence, % of fluorescein control |
| --- | --- | --- |
| CC(C)(C)c1cccc(O)c1 | – | -0.0465% |
| O=C(O)c1ccccc1Nc1cc(Cl)ccc1C(=O)O | – | -0.0715% [at 46 µM] |
| CCCCCCCOC(=O)CCC | – | -0.0261% |
| CN1CCN(C2=Nc3ccccc3Oc3ccc(Cl)cc32)CC1 | – | -0.116% [at 18.6 µM] |
| CCN(CC)CC1CCCCN1CC(=O)N1c2ccccc2C(=O)Nc2cccnc21 (stereo not given) | – | -0.0148% [at 46 µM] |
| NCCCN1CCN(CCCN)CC1 | – | 0.0925% |
| CC/C=C\CCOC(=O)C(C)C | – | 0.0054% |
| CCOC(=O)NCCC[Si](OCC)(OCC)OCC | – | -0.0592% |
| Nc1ccc2ccccc2c1S(=O)(=O)O | – | 0.0833% [at 95.7 µM] |
| CCCCC(=O)O[C@]1(C(=O)CO)[C@H](C)C[C@H]2[C@@H]3CCC4=CC(=O)C=C[C@]4(C)[C@@]3(F)[C@@H](O)C[C@@]21C | – | -0.142% [at 46 µM] |
| O=C1CCCCC1C1CCCCC1 (stereo not given) | – | 0.0421% |
| CC1(C)S[C@@H]2[C@H](NC(=O)C(C(=O)O)c3ccccc3)C(=O)N2[C@H]1C(=O)O (stereo not given in full) | – | 0.133% [at 46 µM] |
| Cc1ccc(C)c(N)c1 | – | 0.141% |
| NC/C=C/C(=O)O | – | 0.0387% [at 46 µM] |
| CCOC(=O)CS | – | -0.0196% [at 95.7 µM] |
| C=Cc1ccccc1 | inactive | – |
| CCOC(=O)[C@H](CCc1ccccc1)N[C@@H](C)C(=O)N1Cc2cc(OC)c(OC)cc2C[C@H]1C(=O)O | – | 0.0587% [at 46 µM] |
| CCCCNc1ccc(C(=O)OCCN(CC)CC)cc1 | – | -0.0683% [at 46 µM] |
| CCCCNCCCC | – | 0.0564% |
| CC1(O)CSC(C)(O)CS1 (stereo not given) | – | 0.0084% |
